The values that follow come from PubChem BioAssay AID1851 (National Center for Advancing Translational Sciences (NCATS), 2009).

The structures appear in SMILES notation. Several values for one entry are separate records, joined by “and”; a condition that tells them apart may be missing. Identical values can stand only once. The whole screen tested about 16,000 compounds, of which about 5,800 (36%) were called active. Another 23% or so got no clear call; they are omitted. The list shows a part of the results. A number with no mark means an inactive call. Calls come from the whole dose curve; as a rule, active = well fitted curve in the direction sought with a large enough effect; inconclusive = small, poorly fitted or top-dose-only effect, or effect the other way; inactive = no such curve, though single readings can be large or run the other way.

For orientation: AC50 means the concentration at which the activity in the assay is half-maximal.
% is set by controls: 0 for no effect and ±100 for the full control effect.

The assay deals with Cytochrome P450 2C19 (Homo sapiens) (UniProt P33261). Nature of the assay: Cytochrome panel assay with activity outcomes. The settings on record: recombinant CYP, pro-luciferin dealkylation, luminescence, p450-cyp2c19; series mostly up to 57.1 µM.
Cytochrome P450 2C19 (Homo sapiens), sequence (P33261 whole entry, looked up): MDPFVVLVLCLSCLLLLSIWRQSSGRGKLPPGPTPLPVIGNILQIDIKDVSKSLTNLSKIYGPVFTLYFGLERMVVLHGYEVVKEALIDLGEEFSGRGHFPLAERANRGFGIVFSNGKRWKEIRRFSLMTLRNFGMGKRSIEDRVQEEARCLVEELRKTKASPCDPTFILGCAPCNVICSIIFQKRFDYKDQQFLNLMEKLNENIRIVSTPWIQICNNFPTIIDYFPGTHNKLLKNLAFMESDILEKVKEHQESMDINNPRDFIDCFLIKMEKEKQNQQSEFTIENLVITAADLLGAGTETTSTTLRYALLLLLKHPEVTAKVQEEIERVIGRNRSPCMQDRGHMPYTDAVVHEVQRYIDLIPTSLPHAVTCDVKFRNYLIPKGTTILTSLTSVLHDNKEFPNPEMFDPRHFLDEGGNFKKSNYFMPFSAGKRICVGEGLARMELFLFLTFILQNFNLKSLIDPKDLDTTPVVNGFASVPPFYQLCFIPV
In the case of `Cc1ccc(C(=O)C(OC(=O)CN2C(=O)c3ccccc3C2=O)c2ccccc2)cc1` (centres undefined), the AC50 was 3.55 µM (active).

For the compound `CO[C@@H]1COC(=O)[C@H](Cc2ccccc2)NC(=O)C/C=C\[C@@H](C)[C@H](OC)COC(=O)[C@@H](C)NC(=O)C/C=C\[C@H]1C`, the activity, negative = inhibition was 10.6% [at 11.4 µM].

In the case of `CC(C)NC[C@H](O)c1ccc2ccccc2c1`, the AC50 result was “inactive”.

For the compound `COc1ccc(-c2noc(CCCC(=O)NCCc3ccccc3)n2)cc1OC`, the half-maximal activity concentration (AC50) was 7.08 µM (active).

As for `Cc1ccc(C(=N)c2ccccc2Cc2cccc3ccccc23)c2ccccc12`, the concentration at half-maximal activity (AC50) is 1.26 µM (active).

Regarding `Cc1cc(NC(=O)CSc2n[nH]c(-c3cccs3)n2)no1`, the AC50 is 14.1 µM (active).

As to `O=c1cnc2cnc(Nc3ccccc3)nc2n1Cc1cccs1`, the AC50 result was “inactive”.

As to `COCCCNC(=O)C1CCN(S(=O)(=O)N(CC(C)C)CC(C)C)CC1`, the AC50 entry is “inactive”.

For `COCCNc1ncnc2ccc(-c3ccoc3)cc12`, the AC50 result was “inactive”.

Take `Nc1nc2c(c(=O)[nH]1)N(C=O)[C@H](CNc1ccc(C(=O)N[C@@H](CCC(=O)O)C(=O)O)cc1)CN2`: the AC50 result is “inactive”.

As for `O=C(Nc1nnc(CCS(=O)(=O)c2ccc(Br)cc2)s1)c1ccc([N+](=O)[O-])cc1`, the AC50 entry is “inactive”.

In the case of `COc1cc(NC(=O)c2ccccc2)c(OC)cc1NC(=O)CN1CCN(c2ccccn2)CC1`, the AC50 was 17.8 µM (active).

Regarding `Cc1nc2ccccn2c1C(=O)CSc1ccccc1Cl`, the AC50 is 2.82 µM (active).

For `COCCN(C(=O)c1ccco1)c1nnc(-c2ccc(OC)cc2)s1`, the concentration at half-maximal activity (AC50) was 15.8 µM (active).

As to `O=C(CSc1ncnc2nc[nH]c12)c1ccccc1`, the activity, negative = inhibition was 6.64% [at 11.4 µM].

Take `N=C(N)SCCc1ccncc1`: the activity, negative = inhibition is 9% [at 11.4 µM].

On to `COc1ccc(COC(=O)N/N=C2/C[C@@H](O)[C@@H](O)[C@@H]3[C@@H]4C(=O)N([C@@H](C)c5ccccc5)C(=O)[C@H]4CC[C@H]23)cc1`, for which the activity, negative = inhibition was 1.27% [at 11.4 µM].

Regarding `CCC(C)NS(=O)(=O)c1ccc(NC(=O)CCC2CCCCC2)cc1` (centres undefined), the AC50 entry was “inactive”.

On to `COc1ccc(NC(=O)N2CC[C@@]3(CCCN(C(=O)c4cccc(F)c4)C3)C2)cc1`, for which the AC50 result was “inactive”.

Turning to `N#Cc1c(NC(=O)CCN2C(=O)c3ccccc3C2=O)oc(-c2ccccc2)c1-c1ccccc1`, the AC50 is 3.16 µM (active).

As for `Cn1nc(C(=O)NC2CCCCC2)c2ccccc2c1=O`, the AC50 result is “inactive”.

As to `C[N+]1(C)CCC(OC(=O)C(c2ccccc2)c2ccccc2)CC1`, the AC50 entry was “inactive”.

For `C=C(C)CN(CC#N)CC(=C)C`, the activity, negative = inhibition is 27.9% [at 11.4 µM].

Consider `CC(C)CC(c1nnnn1C(C)C)N1CCN(c2ccccc2)CC1` (centres undefined), for which the half-maximal activity concentration (AC50) is 5.01 µM (active).

`O=[N+]([O-])c1ccc(/C=N/N/C(=N/c2ccccn2)c2ccccn2)cc1`: the half-maximal activity concentration (AC50) was 28.2 µM (active).

For `C[C@H](NCCc1ccc(O)cc1)[C@@H](O)c1ccc(O)cc1`, the AC50 entry is “inactive”.

With `Cc1ccc(CS(=O)(=O)CCC(=O)NCCCOC(C)C)cc1`, the AC50 entry is “inactive”.

As for `FC(F)(F)c1cc(-c2ccco2)nc(NCCc2ccccc2)n1`, the half-maximal activity concentration (AC50) is 1.78 µM (active).

Turning to `O=C(CSc1nnc(SCc2cccc3ccccc23)s1)c1ccc2c(c1)OCO2`, the AC50 was 2.51 µM (active).

For `COC(=O)[C@H](CCSC)NC(=O)C/C=C\[C@@H](C)CO`, the activity, negative = inhibition was 35.2% [at 11.4 µM].

In the case of `CCCCNC(=O)C(=O)NC(C)CCc1ccccc1` (centres undefined), the AC50 is 14.1 µM (active).

Turning to `COC(=O)[C@@]1(Cc2ccc(OC)cc2)[C@H]2c3cc(C(=O)N4CCCC4)n(CCc4c[nH]c5ccc(O)cc45)c3C[C@H]2CN1C(=O)c1ccccc1`, the AC50 is 10 µM (active).

Regarding `COC(=O)C/C=C\[C@H](C)[C@@H](OC)c1ccccc1Br`, the activity, negative = inhibition is -6.61% [at 11.4 µM].

In the case of `O=C(NCCc1ccc(Cl)cc1)Nc1cccc(Cl)c1`, the half-maximal activity concentration (AC50) was 0.891 µM (active).

Regarding `COc1ccc([C@@H](C)c2cc3c(cc2O)OCO3)cc1`, the half-maximal activity concentration (AC50) is 0.1 µM (active).

Regarding `COc1ccc(-c2nc3cnc(N(C)C)nc3n(C[C@H]3CCCO3)c2=O)cc1`, the AC50 result was “inactive”.

For the compound `Clc1ccccc1CSc1nnc(/C=C/c2ccccc2)o1`, the concentration at half-maximal activity (AC50) is 6.31 µM (active).

With `COCCN1CN=C(Nc2nc3ccccc3s2)NC1`, the half-maximal activity concentration (AC50) is 14.1 µM (active).

Consider `O=S(=O)(c1ccccc1)N1CCC2(CCN(C(c3ccccc3)c3ccccc3)CC2)CC1`, for which the AC50 entry is “inactive”.

With `CC(O)(P(=O)(O)O)P(=O)(O)O`, the AC50 entry was “inactive”.

For `OC(COCC1COc2ccccc2O1)CN1CCN(c2ccccc2F)CC1` (centres undefined), the half-maximal activity concentration (AC50) was 28.2 µM (active).

`COc1cccc(Cn2c(NCc3cccnc3)nc3c2c(=O)n(C)c(=O)n3C)c1`: the AC50 was 17.8 µM (active).

As to `Cc1cccc(NC(=O)CSc2nnc(-c3ccco3)c(-c3ccco3)n2)c1C`, the AC50 is 2.24 µM (active).

On to `Cc1cc(C)c(C)c(S(=O)(=O)ON2C(=O)c3ccccc3C2=O)c1C`, for which the concentration at half-maximal activity (AC50) was 3.16 µM (active).

For `O=C(Cc1ncc(C(F)(F)F)cc1Cl)Nc1cccc(Br)c1`, the AC50 is 2.82 µM (active).

Regarding `COc1cc(C(=O)Nc2nc3ccc4nc(C)sc4c3s2)cc(OC)c1OC`, the AC50 result is “inactive”.

For `c1ccc2c(CSc3nnc(-c4ccncc4)o3)cccc2c1`, the concentration at half-maximal activity (AC50) is 0.282 µM (active).

With `CCCOc1ccc(N2C(=O)CC(S/C(N)=N/N=C(\C)c3cccs3)C2=O)cc1` (centres undefined), the half-maximal activity concentration (AC50) is 6.31 µM (active).

On to `CCN(CC)C(=O)Cn1cc(/C=C(\C#N)C(=O)N2CCN(c3ccccc3)CC2)c2ccccc21`, for which the AC50 is 2 µM (active).

Turning to `CCCNC(=O)CC(NS(=O)(=O)c1ccc(Cl)cc1)c1ccco1` (centres undefined), the AC50 was 1 µM (active).

For `O=C1C2CCCN2C(c2ccccc2F)N1c1ccc(Cl)cc1` (centres undefined), the concentration at half-maximal activity (AC50) was 25.1 µM (active).

As to `Cc1ccc(C(=O)N/C(=C\c2ccc(Br)cc2)c2nc(=S)[nH][nH]2)cc1`, the AC50 was 11.2 µM (active).

Consider `O=C1C2=CC[C@H]3C(=O)N(c4cccc(Oc5ccccc5)c4)C(=O)[C@@H]3[C@@H]2[C@H](O)[C@@H]2O[C@H]12`, for which the activity, negative = inhibition is 2.5% [at 11.4 µM].

As for `Clc1ccccc1-c1cc(NCc2cccnc2)ncn1`, the AC50 entry is “inactive”.

As to `CCOC(=O)N1CCN(C(=O)CSCc2nc(-c3ccccc3F)oc2C)CC1`, the AC50 was 31.6 µM (active).

Consider `CCc1c(O)nc2sc3ccccc3n2c1=O`, for which the AC50 entry was “inactive”.

Take `COC(=O)C1=C(C)OC(N)=C(C#N)C1c1cc(OC)ccc1OC` (centres undefined): the half-maximal activity concentration (AC50) was 7.94 µM (active).

In the case of `CCN1CCC[C@H]1CNC(=O)c1cc(S(N)(=O)=O)ccc1OC`, the AC50 entry was “inactive”.

As to `O=C(O)CSc1sc(=S)sc1SCC(=O)O`, the AC50 was 10 µM (active).

Turning to `CCOC(=O)C1CCN(C(=O)C2CCN(c3nc4ccc(OC)cc4s3)CC2)CC1`, the half-maximal activity concentration (AC50) is 11.2 µM (active).

Take `Nc1ccccc1C(=O)/C=C\c1ccc2c(c1)OCO2`: the AC50 was 1 µM (active).

Regarding `CC1=CC(=C2C(=O)c3ccccc3C2=O)C=C(C)O1`, the half-maximal activity concentration (AC50) is 25.1 µM (active).

Turning to `CN(C)CC(CN(C)C)c1ccccn1`, the activity, negative = inhibition was 4.36% [at 11.4 µM].

Turning to `COc1ccc2[nH]cc(CCNc3nc(-c4ccc(C(=O)N(C)C)cc4)nc4ccccc34)c2c1`, the AC50 was 3.16 µM (active).

For the compound `CC(=O)N1CCN(c2ccccc2NC(=O)COc2ccc(Br)cc2)CC1`, the half-maximal activity concentration (AC50) was 14.1 µM (active).

With `COc1cccc(Cn2c(=O)c(-c3ccccc3)nc3cnc(N(C)C)nc32)c1`, the AC50 entry is “inactive”.

Regarding `COc1ccc(CNC(=O)C(c2ccc(C)cc2)N(Cc2cccs2)C(=O)c2ccc3c(c2)OCCO3)cc1` (centres undefined), the half-maximal activity concentration (AC50) is 2.82 µM (active).

`COc1ccccc1NC(=O)C(C/C=C(\C)Cl)C(C)=O` (centres undefined): the half-maximal activity concentration (AC50) was 3.55 µM (active).

Regarding `COc1ccc(-n2c(=O)c(C)nc3cnc(N(C)C)nc32)cc1`, the AC50 result was “inactive”.

`CN(C)c1ncc2nc(-c3ccc(Cl)cc3)c(=O)n(Cc3cccs3)c2n1`: the AC50 entry is “inactive”.

Take `CC(=O)N1CCC2(CC1)CCN(c1cccc(-c3ccccc3)c1)CC2`: the AC50 result is “inactive”.

For the compound `CCOc1cc(C2CC(=O)c3c(ccc4ccccc34)N2)ccc1O` (centres undefined), the concentration at half-maximal activity (AC50) is 5.01 µM (active).

With `Cc1noc(C)c1-c1nccc(NCc2cccnc2)n1`, the AC50 was 25.1 µM (active).

On to `CCCCOc1ccc(C(=O)N/C(=C\c2cccc([N+](=O)[O-])c2)C(=O)OCCC)cc1`, for which the AC50 result is “inactive”.

On to `COc1ccc(NC(=O)N2CC[C@@]3(CCCN(C(=O)c4c(C)noc4C)C3)C2)cc1`, for which the AC50 entry was “inactive”.

In the case of `COc1ccc(CNc2cc(-c3ccccc3CN(C)C)ncn2)c(OC)c1`, the AC50 entry is “inactive”.

With `C[C@@H]1[C@H]2CC[C@@H]3[C@@H]4CC=C5C[C@@H](N(C)C)CC[C@]5(C)[C@@H]4CC[C@@]32CN1C`, the AC50 entry was “inactive”.

Take `Cc1ccc(NC(=O)N(Cc2ccco2)C(C)c2ccco2)cc1C` (centres undefined): the half-maximal activity concentration (AC50) was 5.62 µM (active).

Regarding `C[C@@H](c1ccccc1)N1C(=O)[C@H]2[C@@H]3[C@H](O)[C@H](O)CC(=O)[C@H]3CC[C@H]2C1=O`, the activity, negative = inhibition was 13.8% [at 11.4 µM] and 0.79% [at 11.4 µM].

Take `Cn1c(SCC(=O)N2CCN(S(=O)(=O)c3ccccc3)CC2)nc2ccccc21`: the concentration at half-maximal activity (AC50) was 15.8 µM (active).

`CC(C)(C)NS(=O)(=O)c1ccc(NC(=O)c2cc(-c3ccccc3)nc3ccccc23)cc1`: the concentration at half-maximal activity (AC50) was 2.82 µM (active).

As for `Cc1ccc(Sc2c([N+](=O)[O-])ncn2C)cc1`, the concentration at half-maximal activity (AC50) is 25.1 µM (active).

Take `COc1ccc(CNc2ccnc(-c3ccccc3CN(C)C)n2)c(OC)c1`: the AC50 result is “inactive”.

With `CC(=O)c1cc2ccccc2oc1=O`, the AC50 entry was “inactive”.

As to `Cc1ncc(CO)c(CO)c1O`, the activity, negative = inhibition is -13.5% [at 25.6 µM].

As to `CN1CCN(Cc2nc3cccc4c3c([n+]2[O-])-c2ccccc2-4)CC1`, the activity, negative = inhibition is -13.4% [at 11.4 µM].

In the case of `COC(=O)C/C=C\[C@@H](C)[C@@H](/C=N\O[C@@H](C)CN1CCCc2nc(C)c(C)cc21)NS(=O)(=O)c1ccc(C)cc1`, the activity, negative = inhibition is -27.4% [at 11.4 µM].

As to `COc1cc(NC(=O)c2cc3ccccc3o2)c(OC)cc1Br`, the AC50 entry was “inactive”.

For `COCCNC(=O)CSc1ncnc2sccc12`, the AC50 entry is “inactive”.

With `COc1ccccc1OC[C@H](O)COC(N)=O`, the AC50 entry was “inactive”.

As to `Cc1n[nH]c(=O)[nH]c1=O`, the activity, negative = inhibition is 13.1% [at 25.6 µM].

Consider `COc1ccc(CNC(=O)Cc2csc(Nc3nc(=S)[nH]c4ccccc34)n2)cc1`, for which the half-maximal activity concentration (AC50) was 2.82 µM (active).

With `O=C(NCCC1=CCCCC1)C1CCCN(c2nc3ccccc3o2)C1` (centres undefined), the concentration at half-maximal activity (AC50) was 2.82 µM (active).

Turning to `Nc1ccc(S(=O)(=O)NCc2nccs2)cc1`, the AC50 is 0.0794 µM (active).
